hgDAF12 agonist – agonists of H. glycines DAF-12 nuclear receptor; AID 687014; activation, % at 6.8 µM; 370,000 compounds, 1.8% hits; HEK293 GAL4-hgDAF12 UAS-luciferase reporter, agonist luminescence; normalized to butyrate control;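 active = activation above a cutoff set at the mean of all screened compounds plus 3 SD, cut at about 10% in these data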;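 note: 0% = DMSO wells and 100% = sodium butyrate wells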
ssDAF-12 act – S. stercoralis DAF-12 activation, primary screen. HEK293 ssDAF-12/GRIP1 lit1-tk-luc reporter, luminescence; % of 3 µM dafachronic acid response. activation, % at 6.8 µM. 370,000 compounds, 1% hits. AID 652126;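 active = activation above the mean over all tested compounds plus 3 SD, cut at about 0.9% in these data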;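 note: 0% = DMSO-only wells and 100% = 3 µM delta7-dafachronic acid wells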
DAX1 inh-1 – blocks DAX1 repression of SF-1 activated StAR promoter; HEK293T StAR-luciferase reporter, SF-1/DAX-1 repression relief; inhibition, % at 6.8 µM; 370,000 compounds, 1.1% hits;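 active = inhibition above the mean over all tested compounds plus 3 SD, cut at about 3.6% in these data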;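 note: 0% = DAX-1 cells with DMSO and 100% = cells lacking DAX-1 with DMSO; higher inhibition means more luminescence from relief of DAX-1 repression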
DAX1 inh-2 – inhibitors of human orphan nuclear receptor DAX1 (NR0B1). inhibition, % at 6.75 µM. P51843. 340,000 compounds, 0.99% hits. HEK293 Gal4-DAX1 luciferase reporter, luminescence;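 active = inhibition above the mean over all tested compounds plus 3 SD, cut at about 4.2% in these data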;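 note: 0% = DAX1-transfected cells with DMSO and 100% = empty-vector control cells with DMSO; inhibition shows as a rise in luminescence from relieved DAX1 repression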
hcDAF12 agonist – H. contortus DAF-12 activation, primary screen; activation, % at 6.8 µM; HEK293 hcDAF-12 lit1-tk-luc reporter, luminescence; 0% DMSO, 100% Δ7-dafachronic acid; 370,000 compounds, 1.4% hits;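 active = activation above the mean of all tested compounds plus 3 SD, cut at about 5.5% in these data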;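 note: 100% = response to 3 µM Δ7-dafachronic acid high control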
SMARCA2 activ – SMARCA2 function activation, primary screen; MG213 cells, MMTV-luciferase reporter, dexamethasone, overnight; activation, % at 9.1 µM; 370,000 compounds, 1% hits; in the data active = activation above about 7.8%;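 note: 0% = vehicle wells and 100% = reference activator wells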
DAX1 conf – confirmation of human DAX1 (NR0B1) inhibitors | shares compounds with DAX1 inh-1 | HEK293T StAR-promoter luciferase reporter, SF-1/DAX-1 repression | inhibition, % at 6.8 µM | 2,400 compounds, 87% hits;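 active = inhibition above the average of every tested compound plus 3 SD, cut at about 3.8% in these data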;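 note: 0% = DAX-1 cells with DMSO and 100% = no DAX-1 control cells with DMSO; active compounds raise luminescence by relieving repression of the StAR reporter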
Target sequence (P51843 whole entry, looked up): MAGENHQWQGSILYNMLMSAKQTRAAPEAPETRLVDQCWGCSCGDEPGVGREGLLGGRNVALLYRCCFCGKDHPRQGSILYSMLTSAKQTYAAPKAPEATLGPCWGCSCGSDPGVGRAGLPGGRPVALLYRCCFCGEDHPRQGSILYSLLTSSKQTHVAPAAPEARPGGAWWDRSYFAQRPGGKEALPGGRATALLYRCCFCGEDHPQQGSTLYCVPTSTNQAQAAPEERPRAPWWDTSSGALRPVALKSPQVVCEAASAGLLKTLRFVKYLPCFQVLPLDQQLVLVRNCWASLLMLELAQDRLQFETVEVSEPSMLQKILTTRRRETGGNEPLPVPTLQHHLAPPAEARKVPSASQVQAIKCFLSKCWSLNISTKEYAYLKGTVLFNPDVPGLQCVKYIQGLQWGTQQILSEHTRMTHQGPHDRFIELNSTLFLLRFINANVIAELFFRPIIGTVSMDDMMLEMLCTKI
SF1 mutant ctr – counter-screen for DAX1 inhibitors: nonselective inhibitors with SF-1 AF2 mutant; shares compounds with DAX1 inh-1; HEK293 StAR-luciferase, luminescence; inhibition, % at 6.8 µM; 2,400 compounds, 78% hits; AID 652136;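 active = inhibition above the mean of all tested compounds plus 3 SD, cut at about 3% in these data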;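 note: 0% = DAX-1 transfected cells with DMSO and 100% = cells without DAX-1 with DMSO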
* hit, by the source's call; . = no result shown. In the library only some 4.8% were active in any assay of this set; here they are far more common.

SMILES | hgDAF12 agonist | ssDAF-12 act | DAX1 inh-1 | DAX1 inh-2 | hcDAF12 agonist | SMARCA2 activ | DAX1 conf | SF1 mutant ctr
O=C(OCC(=O)N1CCCCC1)c1cc(=O)[nH]c2ccccc12 | 6 | -1 | 4.9* | 1 | 3 | 4 | 3 | 2
COc1ccc2oc(C(=O)NCCC(C)C)c(C)c2c1 | 9 | 0 | 6.1* | 2 | 5 | 2 | 14* | 6.2*
COc1ccc(N2CCN(c3oc(-c4ccccc4OC)nc3C#N)CC2)cc1 | . | . | . | -1 | . | . | . | .
O=C(COc1ccc(-n2cnnn2)cc1)NC(=O)NCc1ccccc1 | -1 | -1 | 0 | -2 | -2 | 1 | . | .
CCOC(=O)c1sc(NC(=O)CSc2nccn2C)nc1C | 5 | 0 | 5.7* | 0 | 4 | 5 | 6.8* | 4.8*
COc1cccc(CN(C)C(=O)c2cccc(S(=O)(=O)NCc3ccccc3)c2)c1OC | -1 | -1 | -2 | -1 | 0 | -2 | . | .
CCc1cccc2c(C(=O)CN3C(=O)N(C)C4(CCCCC4)C3=O)c[nH]c12 | -6 | -1 | 7.9* | 0 | -3 | 2 | 11* | -1
COc1ccc(N2C(=O)S[C@@H]3CS(=O)(=O)C[C@@H]32)cc1 | -3 | -1 | 0 | 0 | -2 | -4 | . | .
Cn1nccc1C(=O)Nc1ccc2c(c1)OCO2 | 9 | -1 | 4.7* | 0 | 2 | 4 | 5.8* | 3.9*
COc1cccc(CN2CCNC(=O)C2CC(=O)NC2Cc3ccccc3C2)c1 (centres undefined) | 0 | 0 | 0 | -2 | -2 | 4 | . | .
CSCC[C@H](NC(=O)c1cccs1)c1nnc2ccccn12 | 0 | -1 | 0 | 0 | -2 | -4 | . | .
CCc1sc(C(=O)Nc2ccc3c(c2)OCO3)cc1C | 11* | 0 | 7.6* | 0 | 3 | 1 | 9.3* | 6.5*
COc1cc2c(cc1OC)CN(C(=O)CSC1=NCCS1)CC2 | -1 | -1 | -3 | 0 | 0 | -1 | . | .
CC(C)CN(C(=O)COC(=O)c1cccs1)c1c(N)n(Cc2ccccc2)c(=O)[nH]c1=O | 6 | 0 | 0 | 1 | 0 | 0 | . | .
c1ccc(N2CCN(Cc3ccc4c(c3)OCO4)CC2)nc1 | -1 | 0 | 0 | . | 3 | -1 | . | .
COc1ccc2nc(/N=C(\N)NC(=O)C(C)(C)C)nc(C)c2c1 | 6 | -1 | 1 | 3 | 0 | 4 | . | .
CCCNC(=O)c1noc2c1CCc1ccccc1-2 | 8 | 0 | 4.5* | 0 | 2 | 7 | 2 | 3.0*
O=C(O)COc1ccc(/C=C/c2nc(-c3ccccc3O)n[nH]2)cc1 | 0 | -1 | 0 | 1 | 5 | 0 | . | .
O=S(=O)(c1ccc2nc(Cc3ccccc3)[nH]c2c1)N1CCOCC1 | 0 | -1 | 1 | 0 | -1 | -3 | . | .
O=C(O)c1cccc(N/N=C/c2ccc(F)c(F)c2)c1 | 9 | 0 | 5.0* | -2 | 3 | 7 | 11* | 7.2*
COc1cc(NC(=O)CCCN2C(=O)NC(C)(C)C2=O)cc(OC)c1 | -3 | -1 | 4.8* | 1 | 0 | 0 | 2 | 0
O=C(O)C(Cc1ccccc1)N1C(=O)c2ccccc2C1=O (centres undefined) | -2 | -1 | 0 | -2 | 0 | -1 | . | .
COc1ccccc1Cc1c(-c2ccc(C)cc2)nc2ccc(Br)cn12 | 23* | 1 | 7.4* | . | 6.3* | 2 | 8.2* | 5.6*
C/C(=N\NC(=O)c1cccc(C)c1O)c1ccc(NC(=O)Cc2ccccc2)cc1 | 10 | 0 | 6.0* | 2 | 6.5* | 0 | 4.8* | 3.8*
Cc1ccsc1C(=O)OCC(=O)c1cc(C)n(C)c1C | 3 | 0 | 4.8* | -3 | 5 | 0 | 6.0* | -1
SMILES | hgDAF12 agonist | ssDAF-12 act | DAX1 inh-1 | DAX1 inh-2 | hcDAF12 agonist | SMARCA2 activ | DAX1 conf | SF1 mutant ctr
Cc1ccc(OCC(=O)Nc2ccc(Cl)cc2)c([N+](=O)[O-])n1 | 11* | 0 | 6.2* | 3 | 1 | 4 | 10* | 7.5*
On1c(-c2ccccc2)nc2ccccc21 | 3 | -1 | 1 | 1 | 0 | -2 | . | .
CC(=O)N1CCc2c(sc(NC(=O)C3CC3)c2-c2nc3ccccc3s2)C1 | 1 | -1 | -3 | 1 | -1 | 1 | . | .
CC1CCN(CCCNC(=O)CCc2nnc3n(CCc4ccccc4)c(=O)c4ccccc4n23)CC1 | -3 | -1 | 5.7* | 0 | 1 | 2 | -1 | 0
Cc1ccc2sc(-c3ccc(NC(=O)/C=C\C(=O)O)cc3)nc2c1 | 12* | 0 | 5.3* | -2 | 6.2* | 1 | 9.9* | 6.5*
C[C@@H]1[C@@H](O)C[C@]2(C[C@@H](O)c3ccccc3O2)O[C@H]1c1ccccc1 | 5 | -1 | 1 | . | -1 | -5 | . | .
COC(=O)C1=C(C(=O)OC)[C@@H]2N(Cc3ccccc3)c3ccccc3[C@@]23C[C@@H](C(=O)OC)N(C(=O)CC(C)C)C3=N1 | -2 | -2 | 0 | 0 | -2 | 0 | . | .
Cc1ccccc1Nc1nc(N)nc(CSc2ccc(F)cc2)n1 | 12* | 1 | 6.7* | 7.5* | 5 | 3 | 11* | 4.6*
CC(=O)c1ccc(-c2c(CCO)sc3ccccc23)cc1 | 8 | -1 | 5.7* | . | 2 | 3 | 3 | 3.0*
COc1ccc(CCC(=O)N2c3ccccc3N=C(c3ccc(C(F)(F)F)cc3)C2C(=O)NC2CCCC2)cc1 (centres undefined) | 6 | 0 | 2 | . | 3 | 0 | . | .
Cc1ccc(NC(=S)NC(=O)C2CCCC2)cc1C | 11* | 0 | 4.6* | 1 | 3 | 4 | 5.3* | 4.8*
CCc1cccc2c(C(=O)CN3C(=O)NC4(CCc5ccccc54)C3=O)c[nH]c12 (centres undefined) | -10 | -2 | 12* | -1 | -1 | 3 | 5.9* | -4
COc1cccc(NC(=O)C(=O)N/N=C(\C)CC(=O)Nc2ccc(NC(C)=O)cc2)c1 | 13* | 0 | 5.8* | 1 | 2 | 4 | 5.9* | 5.8*
CCC(c1nnnn1-c1ccc2c(c1)OCCO2)N1CCN(CC)CC1 (centres undefined) | 0 | -1 | 5.4* | . | 0 | -7 | 3 | 2
O=C(CCc1nnc(-c2ccccc2)o1)NCC1CCN(C2CCCC2)CC1 | -2 | -1 | 1 | 0 | -1 | 2 | . | .
O=C(NC1CCN(Cc2ccccc2)CC1)C1CCN(c2nnc(-n3cccc3)s2)CC1 | -2 | -1 | -2 | -3 | 0 | 0 | . | .
CCCCC(=O)Nc1ccc2oc(-c3ccncc3)nc2c1 | -1 | -1 | 1 | -2 | -1 | 0 | . | .

Compound activity (PubChem)
